This is an account of results in PubChem BioAssay (NCI).

SMILES strings stand for the structures. The panel holds about 83,000 compounds, 20% with a hit somewhere; the sample as a whole holds those more often.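 For each line, cells grew in 96-well plates with the test compound present at a single concentration for 48 hours.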 Activity calls are given as the source filed them.

This test deals with PC-3 prostate. Briefly: NCI-60 one-dose screen, 48 h (100 = growth as untreated, 0 = no growth, -100 = all killed). The settings on record: 10 µM unless noted. As for the experimental part:
Growth inhibition of the PC-3 human tumor cell line is measured as a screen for anti-cancer activity. Cells are grown in 96 well plates and exposed to the test compound for 48 hours. Compounds are tested at a single concentration, which is 10^-5 M for most compounds. The reported endpoint is percent growth (GI% or GIPRCNT), where numbers from 0 - 100% represent growth inhibition, and numbers from -100% - 0 represent cell death. For example, a value of 40 represents 60% growth inhibition. A value of 0 means no net growth occurred over the course of the experiment. A value of -40 indicates 40% of cells at the beginning of the experiment died by the end of the experiment. A value of -100 means all cells are dead at the end of the experiment.
NCI-60 Human Tumor Cell Lines Screen was performed using the standard one-dose NCI protocol, which is described in more detail at https://dtp.cancer.gov/discovery_development/nci-60/default.htm.
Compounds with GIPRCNT values below 10 were considered active. Activity score was based on GIPRCNT using the following formula: […]
Score is 0 for GIPRCNT values of 100 or above, 50 for GIPRCNT values of 0, and 100 for GIPRCNT values of -100.
In the case of `Clc1ccc2c(NCCNc3nc(Cl)nc4ccccc34)ccnc2c1`, the growth is -45.7% (active). Consider `Cc1c(Cl)ccc2c(C(=O)Cl)cc(-c3ccccc3)nc12`, for which the growth was 96% (inactive). `Cc1cn(-c2cc(C(=O)Nc3cccc(-n4ccc5c(NC(=O)c6ccccc6)nccc54)c3)cc(C(F)(F)F)c2)cn1`: the growth is 18.5% (inactive). As to `CCC1S/C(=N\N=C(/C)c2cc3ccccc3o2)N(c2ccccc2)C1=O` (stereo not given), the growth was 81.7% (inactive). For `O=[N+]([O-])c1ccccc1NC1c2ccccc2Oc2ccccc21`, the growth was 56.1% (inactive). For `C=C1C(=O)O[C@H]2[C@H]1CC/C(COC(=O)c1cc(OC)c(OC)c(OC)c1)=C\CC[C@@]1(C)O[C@@H]21`, the growth was 18.6% (inactive). In the case of `CCCCOc1nc2ccc(Cl)cc2cc1/C=C/C(=O)/C=C/c1ccc(OC)cc1`, the growth is 88.9% (inactive). Regarding `CCNc1cc(S(=O)(=O)O)ccc1C`, the growth is 90.5% (inactive). Then `CCCCNc1cc(C(=O)O)cc(S(N)(=O)=O)c1Oc1ccccc1`, with 95.7% (inactive). Consider `COC(OC)C1(c2ccccc2)NC(=O)NC1=O` (stereo not given), for which the growth was 103% (inactive). As to `COc1cc2c(cc1OC)-c1c(oc3c4c(ccc3c1=O)OC(C)(C)C=C4)CO2`, the growth is 75.1% (inactive). Then `COc1cc(C(=O)NNC(=O)c2ccccc2O)cc(OC)c1OC`, with 70.9% (inactive).

For `CCOC(=O)c1noc2c1CCc1cn(Cc3cc(OC)cc(OC)c3)cc1-2`, the growth was 92.8% (inactive). Then `Cc1cccc(NCS(=O)(=O)O)c1`, with 93% (inactive); and `COc1ccccc1NC(=O)COc1ccc(/C=C2/Oc3cc4occc4c(OC)c3C2=O)cc1OC`, with 92.2% (inactive). The result for `COc1ccc(NC(=O)Nc2ccc(-c3ccc(OC)c(OC)c3)nc2C)cc1` reads 81.4% (inactive). For the molecule `Cc1c(F)cccc1NC(=O)c1sc2nc3c(cc2c1N)CCCCC3`, the growth was 70.7% (inactive). Turning to `CCOc1cccc(Nc2nc(N)nc3[nH]c4ccc(O)cc4c23)c1`, the growth was 74.8% (inactive). Turning to `Nn1c(SCC(=O)Nc2cc(Cl)c(Cl)cc2Cl)nnc1-c1cc(F)c(Cl)cc1Cl`, the growth was 97.8% (inactive).

As for `c1ccc(CNCCN(CCNCc2ccccn2)Cc2ccc3ccccc3c2)nc1`, the growth is -0.81% (active). As for `O=C1CN(CCN2CC(=O)NC(=O)C2)CC(=O)N1`, the growth is 89.8% (inactive). The result for `COc1ccc2c(c1)OC(N(C(C)=O)C(C)=O)=C(C#N)C2c1ccc(F)cc1` (stereo not given) reads 21.9% (inactive); that for `COc1ccccc1S(=O)(=O)Nc1ccc2c3c(cc(-c4cnn(C)c4)nc13)C(=O)N2C`, 42.1% (inactive). As for `Nc1ncnc2c1c(C(F)(F)F)cn2[C@@H]1O[C@H](CO)[C@@H](O)[C@H]1O`, the growth was 12.1% (inactive).

For the molecule `NC(CCCC(N)C(=O)c1ccccc1)C(=O)O` (stereo not given), the growth was 83.3% (inactive). For `Cc1cc(O[C@@H]2O[C@@H](C)[C@H](O)[C@@H](O)[C@H]2O)c2c3c(c(O[C@@H]4O[C@@H](C)[C@H](O)[C@@H](O)[C@H]4O)cc2c1)C(=O)c1c(O)cccc1C3=O`, the growth was 56.7% (inactive). On to `Cc1cc(NC(=O)c2cccc(C(F)(F)F)c2)ccc1-n1ccc2c(NC(=O)c3ccccc3)nccc21`, for which the growth was 74.6% (inactive). The result for `COc1ccc(-c2c(C#N)cnc(N)c2-c2nc3cc(C)c(C)cc3[nH]2)cc1` reads 57.8% (inactive). The result for `Cc1nc(-c2ccc(Cl)cc2)ccc1NC(=O)Nc1cccc(C(F)(F)F)c1` reads 80.5% (inactive); that for `Cc1cc(NCCN(C(C)C)C(C)C)nc(/N=C(\N)Nc2ccc(Cl)c(C(F)(F)F)c2)n1`, -94% (active); that for `CC[C@H]1[C@@H]2C=C[C@@H]3[C@H]4C/C=C\C(=O)NCCC[C@@H]5NC(=O)/C(=C(O)/C=C/[C@@H]4C[C@@H]3[C@H]2C[C@H]1C)C5=O`, -35.3% (active). Then `CC(C)NCC(O)COc1ccc(CC(N)=O)cc1` (stereo not given), with 92.5% (inactive); and `[2H]c1nc(Nc2ncc(F)c(-c3cc(F)c4nc(C)n(C(C)C)c4c3)n2)c([2H])c([2H])c1CN1CCN(CC)CC1`, with 47.8% (inactive); and `COc1cccc(-c2nc3sccn3c2-c2ccnc(NCCNC(=O)c3ccccc3)n2)c1`, with 79.7% (inactive). On to `Cc1cc(N2CCOCC2)nc(N(CCNc2ccnc3cc(Cl)ccc23)Cc2ccco2)n1`, for which the growth was 46.7% (inactive). In the case of `CCn1cc(/C=C2\Oc3cc(OCC#N)ccc3C2=O)c2cc(OC)ccc21`, the growth was 16.7% (inactive). As to `COc1ccc(-c2coc3c(CO)c(O)ccc3c2=O)cc1`, the growth was -27.7% (active). For the molecule `c1ccc2c(c1)Oc1cccnc1-n1nccc1-2`, the growth is 89.7% (inactive). Consider `Cc1ccc2c(C3C(C#N)=C(N)Oc4cc5ccccc5cc43)cc(=O)oc2c1` (stereo not given), for which the growth is 18.8% (inactive). As to `CCn1c(C)nc([N+](=O)[O-])c1Sc1nc(N)nc2nc[nH]c12`, the growth was 52.7% (inactive).
